Hits are enriched below; roughly 4.3% of the tested compounds scored in any of these assays.
MLL AF4-AF9 inh: inhibitors of AF4 peptide binding to AF9, primary screen, biochemical, AlphaScreen, biotin-AF4 peptide, FLAG-AF9, single point | Protein AF-9 (Homo sapiens), P42568 | inhibition, % at 10 µM | 350,000 compounds, 0.47% hits;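 active = every replicate reaching a set inhibition limit, whatever the replicate mean, cut at about 25% in these data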;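 note: 0% = plate neutral control median and 100% = total signal loss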
Target sequence (P42568 whole entry, looked up): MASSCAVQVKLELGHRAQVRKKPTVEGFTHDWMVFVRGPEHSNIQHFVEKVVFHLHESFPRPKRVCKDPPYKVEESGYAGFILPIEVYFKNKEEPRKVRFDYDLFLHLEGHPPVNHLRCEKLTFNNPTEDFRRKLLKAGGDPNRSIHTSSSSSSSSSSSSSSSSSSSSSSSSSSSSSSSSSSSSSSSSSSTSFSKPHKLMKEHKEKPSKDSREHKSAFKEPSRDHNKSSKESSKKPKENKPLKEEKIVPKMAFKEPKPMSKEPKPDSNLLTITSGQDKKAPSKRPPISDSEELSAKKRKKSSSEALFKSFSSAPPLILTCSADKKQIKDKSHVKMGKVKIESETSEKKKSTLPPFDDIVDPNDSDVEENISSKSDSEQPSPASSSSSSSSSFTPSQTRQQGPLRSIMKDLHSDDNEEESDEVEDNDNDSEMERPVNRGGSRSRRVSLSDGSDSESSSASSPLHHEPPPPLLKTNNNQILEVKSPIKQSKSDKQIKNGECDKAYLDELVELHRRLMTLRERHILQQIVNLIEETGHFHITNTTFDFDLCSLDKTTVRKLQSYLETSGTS
SMARCA2 activ: SMARCA2 (BRM) function activators, primary screen, cell-based, luminescence, high throughput; MG213 cells, MMTV-luciferase reporter, dexamethasone, overnight; activation, % at 9.1 µM; 370,000 compounds, 1% hits; in the data active = activation above about 7.8%;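 note: 0% = vehicle wells and 100% = reference activator wells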
FGF22 binding-1: binders of human FGF22 protein, primary screen, FGF22 synaptogenesis inhibitor project, biophysical, thermal shift, single point. Fibroblast growth factor 22 (Homo sapiens), Q9HCT0. recombinant FGF22 thermal shift, SYPRO orange fluorescence; percent of sucrose octasulfate shift, DMSO zero. activity (Tm shift, normalised), % at 9.99 µM. 340,000 compounds, 1.5% hits;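 active = mean Tm shift, scaled 0 neutral to 100 positive control, at about 1.3% or above, every replicate too, limit read from the data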
Wnt act: Wnt/beta-catenin pathway activators, primary screen, cell-based, plate reader, single point. Wnt/beta-catenin reporter cell assay, activator. 300,000 compounds, 1.2% hits. activation, % at 9.35 µM; in the data active = activation above about 30%, passing the limit was not always enough;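 note: 0% = neutral control wells and 100% = positive control wells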
MITF TRPM1 HTS: activators of MITF-driven TRPM1 promoter reporter, primary screen, cell-based, SK-MEL-5, luciferase, single point; 300,000 compounds, 0.75% hits; activation, % at 12.5 µM; SK-MEL-5 TRPM1-promoter luciferase, 24 h; % of positive control, neutral wells = 0;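 active = mean activation of at least 80% with every replicate also reaching 80%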;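 note: 0% = neutral control wells and 100% = parthenolide positive control wells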
esBAF inh: Bmi1 luciferase reporter increase in mESCs, primary screen, esBAF inhibitor project, mouse ES cells, Bmi1 luciferase knock-in, single point; 24 h; 100% = twice the neutral-well signal; reporter increase, % at 12.5 µM; 350,000 compounds, 2% hits; in the data active = activation above about 40%;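 note: 0% = median of the plate's neutral control wells and 100% = double that signal; a rise in the Bmi1 reporter signal indicates esBAF inhibition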
FGF22 binding-2: binders of human FGF22 protein, dose response, FGF22 synaptogenesis inhibitor project, biophysical, thermal shift, cherry-pick retest; shares compounds with FGF22 binding-1; recombinant FGF22 thermal shift, SYPRO orange fluorescence; thermal shift activity, °C (ΔTm) at 38 µM; 1,000 compounds, 2% hits; AID 720646, 2013;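 active = fitted rise in melting shift crosses a set limit at or below the top valid dose tested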
SYPRO no-protein: compound-only thermal shift signal without protein, dose response, artefact control for FGF22 binder project, biochemical, cherry-picked samples, RT-PCR instrument | AID 743019, 2013 | 1,000 compounds, 2% hits | shares compounds with FGF22 binding-1 | compound-only SYPRO orange thermal shift counter-screen, no protein | AC50, µM (doses to about 38 µM);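 active = rising signal whose fitted curve reaches the 0.54 level within the top valid dose, showing a melting point, actives reach about 13 µM in these data; inactive = the rest, including activity in the opposite direction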; note: value is where the raw curve crosses a fixed level and not half-maximal
The depositor's hits bear a star; i = inactive; . = not tested or not shown; ! = a repeat was not active; [ ] = remark or other dose.

SMILES | MLL AF4-AF9 inh | SMARCA2 activ | FGF22 binding-1 | Wnt act | MITF TRPM1 HTS | esBAF inh | FGF22 binding-2 | SYPRO no-protein
CCc1ccc(N2CC(C(=O)OCC(=O)Nc3ccc(C#N)cc3)CC2=O)cc1 (stereo not drawn) | 3 | -3 | 1.6* | 0 | 3 | -2 | 0.06 | i
CCCN(C)C[C@@H]1Oc2cc(C#CC(C)(C)O)ccc2S(=O)(=O)N([C@@H](C)CO)C[C@@H]1C | -5 | . | 1.3* | . | . | -8 | 0.18[42 µM] | i
C[C@@H]1CN([C@H](C)CO)C(=O)CCCn2nncc2CO[C@H]1CN(C)S(=O)(=O)c1ccc(F)cc1 | 0 | -4 | 1.2*! | -2 | . | 0 | 0 | i
O=C(N/N=C/c1ccc([N+](=O)[O-])o1)c1cc2ccccc2o1 | 3 | -9 | 0 | 9 | -97 | . | . | .
Cc1noc(C)c1NC(=O)Nc1ccc2c(c1)C(=O)N([C@@H](C)CO)C[C@@H](C)[C@@H](CN(C)S(=O)(=O)c1ccc(F)cc1)OCCCC[C@H](C)O2 | -1 | . | . | . | . | -2 | . | .
CC(=O)N(C)C[C@H]1[C@H](c2ccccc2)[C@@H](CO)N1C(=O)C1CC1 | -3 | . | 0 | . | . | -1 | . | .
CCCCNC(=O)C1c2cc(OC)c(OC)cc2C(=O)N(C)C1c1cccs1 (stereo not drawn) | -3 | -1 | 3.6* | 0 | -8 | -3 | -0.059 | i
COc1ccc(NC(=O)Nc2ccc3c(c2)C(=O)N([C@H](C)CO)C[C@H](C)[C@@H](CN(C)CC2CC2)OCCCC[C@@H](C)O3)cc1 | 16 | . | 0 | . | . | -4 | . | .
Cc1noc(C)c1S(=O)(=O)Nc1ccc2c(c1)C(=O)N([C@@H](C)CO)C[C@@H](C)[C@@H](CN(C)C(=O)c1ccccc1)OCCCC[C@@H](C)O2 | -9 | . | . | . | . | 0 | . | .
O=C(Nc1ccccc1Cl)N1[C@H](CO)[C@@H]2c3ccccc3NC[C@@H]21 | -1 | . | 1.6* | . | . | 61* | 0.068 | i
O=S(=O)(c1cccs1)N1CCCCN2[C@H](CO)[C@H](c3ccc(C4=CCCCC4)cc3)[C@H]2C1 | -4 | . | -1 | . | . | . | . | .
COc1ccc(S(=O)(=O)N(C)C[C@@H]2Oc3ccc(NC(=O)Nc4ccccc4)cc3CC(=O)N([C@H](C)CO)C[C@@H]2C)cc1 | 1 | . | 1.7* | . | . | 4 | 0.036[42 µM] | i
CC(C)C#Cc1ccc([C@@H]2[C@H](CO)N3C(=O)CN(C(=O)C4CCCCC4)C[C@@H]23)cc1 | -11 | . | 1.2* | . | . | . | 0.34 | i
CC(C)(C)NC(=O)N1CCC(CO)(Cc2ccccc2Cl)CC1 | -3 | -3 | 1.5* | -3 | -3 | 1 | -0.031 | i
CCCN(CCC)CC(C)(C)NS(=O)(=O)c1ccc(Cl)cc1 | -5 | 2 | 1.4* | -1 | -9 | -11 | -0.022 | i
C/C=C/c1ccc2c(c1)O[C@H](CN(C)C(=O)Nc1cc(F)ccc1F)[C@H](C)CN([C@H](C)CO)S2(=O)=O | 0 | . | 1.2* | . | . | 3 | 0.026[42 µM] | i
CCOc1ccc(N(CC(=O)NCCSc2ccccn2)S(=O)(=O)c2ccc(Cl)cc2)cc1 | 0 | -2 | 29* | -5 | -3 | -5 | 0.2 | i
COc1ccc2c3c(n(C)c2c1)[C@H](CO)N(C(=O)C1CCOCC1)CC31CCN(C(=O)Nc2cccc(F)c2)CC1 | 1 | . | 0 | . | . | . | . | .
C[C@H]1CN([C@@H](C)CO)S(=O)(=O)c2ccc(C#Cc3ccc(F)cc3)cc2O[C@H]1CN(C)CC1CC1 | 3 | . | . | . | . | -9 | . | .
Cc1ccc(C(=O)COc2cc(O)c3c(=O)cc(-c4ccccc4)oc3c2)cc1 | 1 | 0 | 0 | 0 | . | 0 | . | .
O=S(=O)(Nc1ccccc1OC(F)F)c1ccc(S(=O)(=O)N2CCCC2)cc1 | -2 | -1 | 3.2* | -1 | -5 | -2 | -0.032 | i
Cc1ccc(S(=O)(=O)CCC(=O)OCC(=O)NNC(=O)c2ccc([N+](=O)[O-])cc2)cc1 | -1 | -2 | 0 | -4 | 1 | -4 | . | .
CCCC(=O)NNC(=O)Nc1ccccc1 | 3 | . | 0 | 0 | -5 | -4 | . | .
COc1ccc(NC(=O)N(C)C[C@@H]2Oc3ccc(NS(=O)(=O)c4ccc(OC)cc4)cc3CC(=O)N([C@H](C)CO)C[C@@H]2C)cc1 | 0 | . | 7.6* | . | . | 6 | -0.035 | i
Nc1ccn([C@@H]2O[C@H](CO)[C@@H](O)[C@@H]2O)c(=O)n1 | -4 | -1 | 0 | -5 | -15 | -44 | . | .
SMILES | MLL AF4-AF9 inh | SMARCA2 activ | FGF22 binding-1 | Wnt act | MITF TRPM1 HTS | esBAF inh | FGF22 binding-2 | SYPRO no-protein
CN(C(=O)[C@H]1O[C@@H](n2cnc3c(=O)[nH]c(N)nc32)[C@H](O)[C@@H]1O)C1CCCCC1 | . | -4 | 0 | 1 | . | . | . | .
CC(C)N(C[C@H]1N[C@H](CO)[C@H]1c1ccccc1)S(=O)(=O)c1ccccc1 | 0 | . | 1.4* | . | . | -4 | 0.02[42 µM] | i
COc1cccc2sc(NNC(=O)C3COc4ccccc4O3)nc12 (stereo not drawn) | 2 | -3 | 17* | 0 | 6 | . | 0.22 | i
CCOc1ccc(NS(=O)(=O)c2ccc(C(=O)NNC(=O)c3ccccc3O)cc2)cc1 | 16 | -1 | 1.4* | -4 | -11 | 1 | 0.018 | i
Cc1ccc(S(=O)(=O)Nc2ccc3c(c2)C(=O)N([C@@H](C)CO)C[C@@H](C)[C@@H](CN(C)C(=O)c2ccccc2)OCCCC[C@H](C)O3)cc1 | -2 | . | . | . | . | 3 | . | .
O=C(CCc1ccc(S(=O)(=O)N2CCOCC2)cc1)Nc1ccccc1F | -1 | 1 | 1.5* | -2 | 11 | 4 | 0.14 | i
CSc1nsc(SCC(=O)Nc2ccc(C(N)=O)cc2)n1 | -2 | -1 | 0 | 7 | 3 | . | . | .
COCC(=O)N(C)C[C@H]1Oc2cc(C#Cc3ccccc3)ccc2S(=O)(=O)N([C@H](C)CO)C[C@H]1C | -3 | . | 6.2* | . | . | 5 | 0.1[42 µM] | i
O=C(N[C@H]1CC[C@@H](CCNS(=O)(=O)c2ccc(F)cc2)O[C@H]1CO)c1ccccn1 | 0 | . | 1.4* | . | . | 0 | 0.003[42 µM] | i
N#C[C@H]1[C@@H](c2ccc(C3=CCCCC3)cc2)[C@@H](CO)N1S(=O)(=O)c1ccccc1 | 3 | . | 1.9* | . | . | 0 | -0.2 | i
CC(=O)Nc1ccc(S(=O)(=O)NCCc2c[nH]c3ccc(C)cc23)cc1 | 1 | 6 | 1.4* | -3 | 2 | -9 | 0.079 | i

Assay outcomes from PubChem BioAssay.
